Broadly, the inhibition is the percentage by which the read-out fell short of the control.

Unmarked numbers belong to inactive results. How the calls were made is not given here.

18 compounds from PubChem BioAssay can be followed below.

The assay deals with Pantothenate synthetase (Mycobacterium tuberculosis (strain ATCC 25618 / H37Rv)) (UniProt P9WIL5). In words: Recombinant Mtb pantothenate synthetase (PanC) inhibitors, coupled enzyme, confirmatory (AID 375).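 Further: 0% = full reaction with vehicle and 100% = no enzyme background.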 The following applies: coupled enzyme assay; at 10 µM, hits give high values.
Pantothenate synthetase (Mycobacterium tuberculosis (strain ATCC 25618 / H37Rv)), sequence (P9WIL5 whole entry, looked up): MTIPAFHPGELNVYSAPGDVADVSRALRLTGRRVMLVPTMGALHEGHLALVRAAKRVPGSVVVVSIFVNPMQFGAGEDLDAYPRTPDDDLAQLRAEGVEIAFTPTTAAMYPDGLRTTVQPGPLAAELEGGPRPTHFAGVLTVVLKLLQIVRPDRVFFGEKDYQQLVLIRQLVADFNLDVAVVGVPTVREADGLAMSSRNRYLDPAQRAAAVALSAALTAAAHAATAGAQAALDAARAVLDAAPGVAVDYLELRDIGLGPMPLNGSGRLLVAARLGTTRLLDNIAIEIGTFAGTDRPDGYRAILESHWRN

On to `CC(C)[N+](C)(CCOC(=O)C1c2ccccc2Oc2ccccc21)C(C)C`, for which the inhibition was 0%.
For `Cc1cc(C)c(S(=O)(=O)Nc2cccnc2)c(C)c1`, the inhibition was 0%.
To `CCOC(=O)c1c(C)[nH]c(C(=O)CSc2nc3ccccc3o2)c1C` belongs 0%; to `Cc1ccc(C)c(-n2nnnc2SCC(=O)NCCC2=CCCCC2)c1`, 3%.
Turning to `CCc1ccc(NC(=O)CS(=O)CC(=O)NC(C)CCc2ccco2)cc1` (stereo not drawn), the inhibition was 2%.
Regarding `COC(=O)Cn1c(C)nc2c(sc3nc(C)cc(C)c32)c1=O`, the inhibition was 3%.
With `CCC(C)OC(=O)n1ccc(C(=O)Nc2nccs2)n1` (stereo not drawn), the inhibition was 0%.
Take `CC(C)COC(=O)C(C#N)c1nc2ccccc2nc1N1CCN(Cc2ccccc2)CC1` (stereo not drawn): the inhibition was 0%.
`Oc1c(Cl)cc(Cl)cc1Sc1cc(Cl)cc(Cl)c1O`: the inhibition was 0%.
As for `COc1ccc(CCN2C(=O)CC(N3CCOCC3)C2=O)cc1` (stereo not drawn), the inhibition is 0%.
To `Cc1ccccc1NC(=O)C1CCCN(S(=O)(=O)c2cnc[nH]2)C1` (stereo not drawn) belongs 2%.
Consider `CC(C)(C)OC(=O)NC(CCNC=C1C(=O)OC(C)(C)OC1=O)C(=O)O` (stereo not drawn), for which the inhibition was 4%.
Consider `CCN1C(=O)Cc2cc(S(=O)(=O)N3CCOCC3)ccc21`, for which the inhibition was 9%.
The value for `COc1ccccc1CN1CC(C(=O)NCc2cccnc2)CC1=O` (stereo not drawn) was 2%.
Take `C/C=C/c1ccc(OCCn2cncn2)c(OC)c1`: the inhibition is 0%.
Take `COc1ccc(-c2noc(CN3C(=O)c4ccccc4C3=O)n2)cc1`: the inhibition was 0%.
On to `COc1nnc(-c2ccc(C)c(S(=O)(=O)NCCO)c2)c2ccccc12`, for which the inhibition is 3%.
With `CCc1cc(=O)oc2cc(OC(C)=O)cc(OC(C)=O)c12`, the inhibition was 0%.
